Measured values taken from the antibiotic and cytotoxicity screens of Wong et al. (2023).
The whole screen tested about 39,000 compounds, of which about 3,300 (8.5%) were called active. The entries come from a sample that favours actives as a whole.

tested on: HepG2; test: cytotoxicity call (relative viability < 0.9); conditions: 10 µM

SMILES | cytotoxicity call
C[C@H](CO)N1C[C@H](C)[C@@H](CN(C)Cc2ccc(C(F)(F)F)cc2)Oc2ccc(NC(=O)Nc3ccccc3)cc2CC1=O | inactive
COc1cccc(C#Cc2ccc3c(c2)O[C@H](CN(C)C(=O)c2ccccn2)[C@@H](C)CN([C@H](C)CO)S3(=O)=O)c1 | inactive
CC1(C)C(=O)C=CC2(C)C1C=CC1(C)C2CCC2(C)C(c3ccoc3)OC(=O)C3OC312 (centres undefined) | active
C[C@@H]1CN([C@@H](C)CO)C(=O)Cc2cc(NS(=O)(=O)c3ccc(F)cc3)ccc2O[C@H]1CN(C)Cc1ccc(-c2ccccc2)cc1 | inactive
COc1ccc(CN(C)C[C@H]2OCCCC[C@H](C)Oc3ccc(NS(=O)(=O)c4ccc(Cl)cc4)cc3C(=O)N([C@@H](C)CO)C[C@H]2C)cc1 | inactive
COc1ccc(S(=O)(=O)N(C)C[C@@H]2Oc3ccc(N(C)C)cc3C(=O)N([C@H](C)CO)C[C@@H]2C)cc1 | inactive
Cc1cc(C(=O)Nc2cccc3c2O[C@@H](CN(C)C(=O)Nc2c(C)noc2C)[C@@H](C)CN([C@@H](C)CO)C3=O)n(C)n1 | inactive
C[C@@H]1CN([C@@H](C)CO)C(=O)c2cccc(NS(=O)(=O)c3cn(C)cn3)c2O[C@@H]1CN(C)C(=O)Nc1ccc2c(c1)OCO2 | inactive
Cc1ccc(OC[C@@H](O)CN)c(C)c1 | inactive
Cc1noc(C)c1NC(=O)Nc1ccc2c(c1)C(=O)N([C@@H](C)CO)C[C@H](C)[C@@H](CN(C)S(C)(=O)=O)O2 | inactive
CO[C@H]1CN(C)C(=O)c2ccc(NC(=O)C3CC3)cc2OC[C@H](C)N(C(=O)Cc2ccccn2)C[C@@H]1C | inactive
C[C@H]1CN([C@@H](C)CO)C(=O)Cc2cc(NC(=O)CCCCCC(=O)Nc3ccccc3N)ccc2O[C@H]1CN(C)Cc1ccc(Cl)c(Cl)c1 | inactive
C[C@H](CO)N1C[C@H](C)[C@H](CN(C)C(=O)Nc2cccc3ccccc23)Oc2c(NC(=O)Nc3ccc(C(F)(F)F)cc3)cccc2C1=O | active
CC(C)(O)c1ccccc1CCC(SCC1(CC(=O)[O-])CC1)c1cccc(C=Cc2ccc3ccc(Cl)cc3n2)c1.[Na+] (centres undefined) | inactive
Cc1noc(C)c1NC(=O)N(C)C[C@@H]1Oc2ccc(NC(=O)Cn3cnnn3)cc2CC(=O)N([C@H](C)CO)C[C@@H]1C | inactive
O=C(C[C@@H]1C=C[C@@H](NC(=O)c2cccnc2)[C@@H](CO)O1)NCc1ccncn1 | inactive
C[C@@H]1CN([C@@H](C)CO)S(=O)(=O)c2ccc(C3=CCCC3)cc2O[C@@H]1CN(C)C(=O)c1cnccn1 | inactive
CC(CCC(=O)O)C1CCC2C3C(O)CC4CC(O)CCC4(C)C3CCC12C (centres undefined) | inactive
COc1ccc(S(=O)(=O)N(C)C[C@H]2Oc3ccc(NC(=O)C4CC4)cc3C(=O)N([C@@H](C)CO)C[C@H]2C)cc1 | inactive
O=C(CCCCCNC(=O)OCCCCO[C@@H]1C[C@H](C2CCCCC2)C=C(C(=O)N2CCOCC2)O1)NO | inactive
COc1ccc(S(=O)(=O)N(C)C[C@H]2OCCCC[C@H](C)Oc3ccc(NC(=O)CCC(F)(F)F)cc3C(=O)N([C@@H](C)CO)C[C@@H]2C)cc1 | inactive
COC(=O)c1cccc(C(=O)OC)n1 | inactive
C[C@@H]1CN([C@@H](C)CO)S(=O)(=O)c2ccc(C#Cc3ccncc3)cc2O[C@@H]1CN(C)C(=O)Nc1ccc2c(c1)OCO2 | active
C[C@@H]1CCCCO[C@@H](CN(C)S(=O)(=O)c2ccc(Cl)cc2)[C@H](C)CN([C@H](C)CO)C(=O)c2cc(NC(=O)CCC(F)(F)F)ccc2O1 | active
COc1cc(O)c(C(=O)c2ccccc2)cc1S(=O)(=O)O | inactive

SMILES | cytotoxicity call
Cc1noc(C)c1NC(=O)N(C)C[C@@H]1Oc2c(NC(=O)C3CCOCC3)cccc2C(=O)N([C@H](C)CO)C[C@H]1C | inactive
COc1ccc(NC(=O)Nc2ccc3c(c2)C(=O)N([C@@H](C)CO)C[C@H](C)[C@@H](CN(C)Cc2ccc(C(F)(F)F)cc2)O3)cc1 | active
COc1ccc2c3c([nH]c2c1)[C@H](CO)N(C[C@]13CCN(CC1)CC1CCCCC1)C(=O)Nc1cccc(c1)F | active
O=C1C[C@@](C(=O)NCc2ccccc2)(c2ccc([N+](=O)[O-])cc2)[C@@H](c2ccc(CO)cc2)N1CC12CC3CC(CC(C3)C1)C2 | inactive
C[C@H](CO)N1C[C@H](C)[C@H](CN(C)Cc2ccc(Oc3ccccc3)cc2)Oc2ccc(NC(=O)Nc3ccc(F)cc3)cc2CC1=O | active
COc1cc(N2CCC(O)CC2)ccc1Nc1cc(Nc2ccccc2S(=O)(=O)C(C)C)c2cc[nH]c2n1 | inactive
COc1ccccc1CNC(=O)C[C@@H]1C[C@@H]2c3cc(NC(=O)Cc4ccncc4)ccc3O[C@@H]2[C@@H](CO)O1 | inactive
C[C@H](CO)N1C[C@H](C)[C@@H](CN(C)S(=O)(=O)c2cccs2)Oc2c(NC(=O)C3CCOCC3)cccc2C1=O | inactive
O=C(N/N=C/[C@@H](O)[C@H](O)[C@H](O)CO)c1ccccc1O | inactive
O=C(O)c1cccnc1 | inactive
OCCC12CC3CC(CC(C3)C1)C2 | inactive
C[C@H](CO)N1C[C@H](C)[C@@H](CN(C)C(=O)Nc2ccc3c(c2)OCO3)Oc2ccc(NC(=O)CCN3CCOCC3)cc2CC1=O | inactive
Cc1noc(C)c1NC(=O)N(C)C[C@@H]1OCCCC[C@H](C)Oc2ccc(NC(=O)Nc3ccc(C(F)(F)F)cc3)cc2C(=O)N([C@@H](C)CO)C[C@@H]1C | active
C[C@@H]1CN([C@H](C)CO)C(=O)c2cccc(NC(=O)Nc3ccc(F)cc3)c2O[C@@H]1CN(C)C(=O)Nc1ccc(C(F)(F)F)cc1 | inactive
COc1ccc(NC(=O)Nc2ccc3c(c2)CC(=O)N([C@@H](C)CO)C[C@@H](C)[C@@H](CN(C)Cc2ccc(Cl)c(Cl)c2)O3)cc1 | active
COCC#Cc1ccc2c(c1)O[C@@H](CN(C)S(=O)(=O)c1ccc(OC)cc1)[C@H](C)CN([C@H](C)CO)S2(=O)=O | inactive
COc1ccc(CN(C)C[C@@H]2Oc3ccc(NC(=O)Nc4cccc5ccccc45)cc3CC(=O)N([C@H](C)CO)C[C@@H]2C)cc1 | inactive
COc1ccc(S(=O)(=O)N2C[C@H](O)COC[C@H]3O[C@H](CC(=O)NCc4ccc(Cl)c(Cl)c4)CC[C@@H]32)cc1 | inactive
Nc1c(O)cccc1C(=O)O | inactive
C[C@H]1CN([C@@H](C)CO)C(=O)c2cc(NC(=O)Nc3cccc4ccccc34)ccc2O[C@H]1CN(C)S(=O)(=O)c1cccs1 | inactive
C[C@@H]1CN([C@H](C)CO)C(=O)Cc2cc(NC(=O)CCC(F)(F)F)ccc2O[C@H]1CN(C)S(=O)(=O)c1cccs1 | inactive
C[C@@H]1CN([C@@H](C)CO)C(=O)c2cccc(NC(=O)CCCCCC(=O)Nc3ccccc3N)c2O[C@@H]1CN(C)S(=O)(=O)c1cn(C)cn1 | inactive
C[C@H]1CN([C@@H](C)CO)C(=O)c2cc(NS(=O)(=O)c3ccc(Cl)cc3)ccc2O[C@@H]1CN(C)C(=O)Nc1ccc(C(F)(F)F)cc1 | inactive
CCC(=O)N1C[C@]2(CN(C2)C(=O)CN2CCOCC2)c2c([nH]c3cc(ccc23)OC)[C@H]1CO | inactive
